Measurements: PubChem BioAssay AID1347426 (Functional Genomics Laboratory (NCATS/FGL), 2020)
Out of some 31,000 sequences screened, about 1,400 (4.5%) were called active.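 The calls were made as follows: active = median seed-adjusted z-score above 1 or below -1; inactive = the rest.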 Many of the other results were omitted from the sample, so actives are more common in it than they were.

Test: Novel Modifiers of Survival Motor Neuron (SMN) Protein: Gene Identification via Genome-wide siRNA Screen
Conditions: HEK293T SMN2-luciferase reporter, siRNA knockdown, 72 h; actives lie on both sides
Description: Spinal muscular atrophy (SMA) is the most common neuromuscular autosomal recessive disorder and one of the leading genetic causes of infant death. SMA results from mutations inducing loss of function or deletion in the survival of motor neuron-1 gene (SMN1), leading to deficiency of the survival motor neuron (SMN) protein. Although a second nearly identical gene, SMN2, is retained in humans, its expression primarily produces an aberrantly spliced isoform that is largely unstable and quickly degraded. We performed a genome-wide RNAi screen using a cell-based reporter assay to identify genes and pathways that modulate SMN protein stability. The screen identified over 200 genes that led to the greatest increase or decrease in luciferase expression.
Using HEK293T cells stably expressing a luciferase reporter that combines the promoter and splicing based cassettes in tandem with the major portion of the native SMN2 cDNA with luciferase, we performed a genome-wide RNAi screen to identify modulators of SMN protein levels. Luciferase is expressed when full-length SMN protein is generated with luminescence signal proportional to SMN protein levels. Our luciferase-based reporter assay was used to screen Ambion Silencer Select Human Druggable Genome siRNA library (10418 genes, 3 unique siRNAs per gene) using lipid-based reverse transfection.
Briefly, 1 pmol of each siRNA was spotted to a well of a 384-well plate (Corning, Corning, NY) and 20 microL of serum-free DMEM containing […] of Lipofectamine RNAiMax (Life Technologies, Carlsbad, CA) was then added to each well. Transfected cells were maintained at 37 degrees C in 5% CO2 for 72 hours, 20 microL of ONE-Glo Reagent (Promega) was added to wells for luciferase quantification. Raw luminescence reads were normalized to Ambion(R) Silencer(R) Negative Control #2 siRNA, then log10 transformed. A robust statistical measure of median absolute deviation (MAD) to standardize siRNA activities from each screen. Common Seed Analysis was used to help prioritize clean hits as opposed to those appearing to arise from seed based off-target effects. Candidate modulators were defined as the genes having a MAD score greater than 1.0 or less than -1.0.

Row | Sequence | median seed-adjusted z-score
1 | GCAUCUCUUCUAUGCCGAATT against MATN2 | 0.275 (inactive)
2 | UCACAGAGCCUAUUAUUUUTT against PRKY | 0.168 (inactive)
3 | GGACCACAAUGUACGGAAATT against ATP13A5 | 0.241 (inactive)
4 | CCUUGCUUGUGAGAGCAGATT against NPAS1 | -0.386 (inactive)
5 | CUGUCCAUAGUGUCAUUAATT against GALNT1 | -0.164 (inactive)
6 | GGAACUUACGAUGCAGGAATT against GALNT13 | -0.0149 (inactive)
7 | CUUCCAUGCCUUUGACCUATT against CDCP2 | 0.0708 (inactive)
8 | GAUGGGUUCUUGAACAUAUTT against EXOG | 0.746 (inactive)
9 | GAUACGAAAUGGUGUUAAATT against POLG2 | 0 (inactive)
10 | GCCUGGAUGAAUUCGAUUATT against UBE4A | -0.285 (inactive)
11 | GAGUCAUUAUUGACAACAATT against APH1B | -0.135 (inactive)
12 | GCAGAUCUCGCUACAGGGATT against SFRS2B | -0.272 (inactive)
13 | CGUUAUUGUUAGCAACACUTT against ZNF280A | -0.207 (inactive)
14 | GGAUGACUACAGGCAAGAATT against GPA33 | 0.138 (inactive)
15 | GGAAGUAUCAGAUCUUGAATT against CYFIP2 | -0.322 (inactive)
16 | GGAGGAGCCUAAGAUGUCATT against ZNF442 | 1.06 (active)
17 | GGAUGGCAGGGAUUCCGAATT against ZNF213 | 1.37 (active)
18 | GGAAACGAUUAUUACAACUTT against LRRK2 | -0.671 (inactive)
19 | CAAAUGGGACUGUCAAUUATT against REPS2 | 0.454 (inactive)
20 | GUAUCCAUGUGCAUUUUAATT against NT5E | 0.199 (inactive)
21 | GGAAAGUUGUGGGUCUAAUTT against SERPINA7 | 0.0925 (inactive)
22 | ACCUCUACGUGGUCAGCUATT against DPP9 | -0.224 (inactive)

Row | Sequence | median seed-adjusted z-score
23 | GUAUGGAGAUCUCUACGGATT against RYR3 | 0 (inactive)
24 | CAACCCAGCCCAUCCCAAATT against PDK2 | -0.481 (inactive)
25 | CGAAUGUCACCAUAUAUAATT against IL1RL1 | -0.286 (inactive)
26 | GGCUCAAUAUGGAGGAUUATT against NPR3 | -0.436 (inactive)
27 | GCAGAAUACAAGAGCUUGATT against EID2 | -1.04 (active)
28 | GGACCAAGAUGAUCAGAAATT against SAFB | -0.954 (inactive)
29 | GGAUUGCCCAGGGUUCCUATT against DGKQ | -0.0985 (inactive)
30 | GGAGAGAGCAGUUUCAACATT against HSPB8 | 0.207 (inactive)
31 | CCAGCUCCACGAAAAAGAATT against ZNF395 | -0.0986 (inactive)
32 | GGAUUCAUCCGGUCCAGAUTT against PEX5L | 0.0982 (inactive)
33 | GACCGACUCAGAUAUCAUUTT against SNRPA | -2.09 (active)
34 | GGAUAAUGAGUCGGAAGUATT against CNTN4 | -0.407 (inactive)
35 | GGUGGAAGUGGUCAACGUATT against DUSP21 | -0.0724 (inactive)
36 | CAUGUGCUAUCGAAAGUAUTT against TCEB1 | 1.08 (active)
37 | GCUAACUACCAAGUCCUAATT against SLC8A1 | 0.221 (inactive)
38 | GCUCAUCCCUGUGCAUGGUTT against LY6G5B | -1.29 (active)
39 | GAGACUCUGUGGACGUAAATT against ZNF101 | 0.336 (inactive)
40 | CGAUCAUUACCUCUCCAGATT against ARHGEF4 | 0.332 (inactive)
41 | AAGAUGCUCUCCCACCUAATT against POLD4 | 0.225 (inactive)
42 | GGUUUGAAAUUCUAACAAATT against TXNDC6 | 0.156 (inactive)
43 | GCUCAAAUGGAGAACUAAATT against GALNT8 | -0.283 (inactive)
44 | CCAGUCGCGUAAGACAACATT against PYDC1 | -1.44 (active)

Row | Sequence | median seed-adjusted z-score
45 | GCAUGACCAUAAGAUCCUATT against NUAK2 | -0.0601 (inactive)
46 | GUUACGACCUGGAAGAUUATT against SPATA5L1 | 0.252 (inactive)
47 | GCAUGGUCAUAGGCCUGAUTT against CYB561 | 0 (inactive)
48 | GCAUUUGUAGGGUUACGGATT against GABRG1 | 0.312 (inactive)
49 | GCAUAGCCCUCAACAAGAATT against IRF6 | -1.79 (active)
50 | CCCUUAAUCUACAAUAUCATT against PHTF1 | 0.0129 (inactive)
51 | AGAUCUCCAUGGUCAGGAUTT against ACCN4 | -0.512 (inactive)
52 | CAACCUACAUGUUUGCUGATT against SCARF1 | -0.324 (inactive)
53 | ACAGAACUCGGGACCUUUUTT against H6PD | 0.069 (inactive)
54 | GGAUCGUGGUUGCAGGGAUTT against DNASE1 | -0.35 (inactive)
55 | AAAGAAUGCGUGCUUUUAATT against RABGGTA | -0.0601 (inactive)
56 | GGAGAGACCAGUAAACCGATT against NSFL1C | -0.0899 (inactive)
57 | GCUCUGUACAGGAAACUCUTT against IL2RA | 0.587 (inactive)
58 | GGAUUACAGUGUCCAAAGATT against ADRA1A | -1.06 (active)
59 | GGAUAUGCAUGCAAUCAAATT against ADAM23 | -0.0279 (inactive)
60 | GCAGCAUAAUGAAACGUGATT against ARPM1 | -0.0251 (inactive)
61 | CAGGAUCUACGAUAAGGUATT against ACSL5 | 0.109 (inactive)
62 | GGAGUUACUCCAUUAACUATT against JARID1C | 0.372 (inactive)
63 | CCAGGUGAAAUGUCAACUATT against HERC5 | -0.422 (inactive)
64 | GGUUAUCCUUUGCCCAGCATT against ACTL7A | 1.1 (active)
65 | GCUGUGCCUUAUAACCGAATT against LRRK2 | -0.671 (inactive)
66 | GCACUUCUCUUAAGGACGATT against UNC13B | -0.0216 (inactive)

Row | Sequence | median seed-adjusted z-score
67 | CCCGGAUACUUCUGAAGAATT against HNRPDL | -0.68 (inactive)
68 | UGAUAGAGAUCAACCCAUATT against PSMB5 | -1.37 (active)
69 | GGACCGUGUUCUUUACGUATT against NDUFAB1 | -0.282 (inactive)
70 | GCACGUAAGCUGAACACUATT against PRC1 | -0.0195 (inactive)
71 | GGUUGAUGCAGACAACAAATT against LGTN | 0.491 (inactive)
72 | GGAGCUCAUUUGACAUGUATT against KIR2DL5B | 1.72 (active)
73 | CAGAAGUUGUGCAAUCCAATT against ADAM32 | 1.75 (active)
74 | GGAUGUGAACGGGCACAUUTT against CDC42BPG | 0.153 (inactive)
75 | CCAUGUAUCUGAGUGAUCATT against ERC2 | 0.172 (inactive)
76 | GGUUGCUACGGGAACAAUATT against ARSD | -0.447 (inactive)
77 | GAGUGAGGACGGAAGAUCATT against APH1A | 0.741 (inactive)
78 | GCAUCUCUAUUGUAGCCCUTT against GHRHR | 0 (inactive)
79 | GUGAGAACUUUGACGAUUATT against PMP2 | 0.00618 (inactive)
80 | GGCAAGAGCUUGUAUCCAATT against CCNG1 | 0.131 (inactive)
81 | GAACAGGCGUGCCAAGUCUTT against MIXL1 | -0.204 (inactive)
82 | CCAUAGUCUUCAUCUACGATT against GPR153 | -1.08 (active)
83 | CAACGAAGAGGGCAUGUUUTT against MEOX2 | 1.36 (active)
84 | GGACAUUGCUGAUCGCUUUTT against DMC1 | -0.00876 (inactive)
85 | CUCUACCAACAAUCACAAATT against NPTN | 0.133 (inactive)
86 | GCAAUUCCAUGAUAAGGAATT against MMP20 | 0.0623 (inactive)
87 | AGUACAUCGCGGAUCUGUATT against RCN3 | -2.44 (active)
88 | GCAUCGUCAAGGAUUGGAATT against ACTR1A | 1.28 (active)

Row | Sequence | median seed-adjusted z-score
89 | GGUGUGCGGUUCAUCUUCATT against ILVBL | 0.343 (inactive)
90 | ACUGCAAUCUGUUGCCCAATT against CLIC5 | 0 (inactive)
91 | GGGAAGAACAGAAUACUGATT against ZNF563 | 0.00283 (inactive)
92 | GCACCUAUCUUGACCUGCUTT against CTSC | 0 (inactive)
93 | GCCCAUUGACUAUUACUUUTT against AR | -0.559 (inactive)
94 | GUAUCGAAGUGGAGACAAUTT against NELL1 | -0.466 (inactive)
95 | GAGUCAAAUUUGUGAAGAATT against GLO1 | -0.0827 (inactive)
96 | GCAUUCACCAGAACGAGAATT against RIMS1 | 0 (inactive)
97 | GAAACAUCAUUUUUGCGAATT against THBS4 | -0.28 (inactive)
98 | CGAUAUCAAGUGCACCAAATT against CAD | 2.37 (active)
99 | CCAUCAAUGCGGCUCAUGUTT against TUFM | 1.07 (active)
100 | GGCUGAUAAAAAUCCACGATT against RICS | 0.665 (inactive)
101 | GGAGUCUACUUUACCGGUATT against BPIL2 | -0.63 (inactive)
102 | GGGUUGUUUCAAUCUAACATT against HDAC2 | -1.27 (active)
103 | GCAGUACUCUGCUACCUGATT against IL22RA1 | -1.14 (active)
104 | GGAGCUGAAUGAGCUGACATT against OSBPL7 | 0 (inactive)
105 | AGAUAAGGAUGAAUUGAUATT against KLRB1 | -0.44 (inactive)
106 | CUACAAGACAGGCAAUCUATT against IFI30 | 0.401 (inactive)
107 | GAAGGAUGGGUGGACGUAATT against NALCN | -0.266 (inactive)
108 | GGUUAUCAAUGACGAGCAATT against EP400 | 1.83 (active)
